CatS inh: blocks human cathepsin S protease activity | recombinant cathepsin S, AMC dipeptide fluorescence, pooled mixtures | 0.06% of 62,000 active | P25774 | inhibition, %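 (tested at 5 µM per compound within 10-compound mixtures)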; in the data active means inhibition above about 32%, passing the limit was not always enough; inconclusive means no clear call, values can overlap the other calls;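 further: 0% = enzyme without compound and 100% = blank without enzyme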
mHtt clearance: compounds clearing mutant huntingtin protein; 0.42% of 47,000 active; inhibition, % at 1.5 µM; HeLa Exon1htt(103Q)mCFP, aggregate imaging; zero = plate's median compound well;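 active means inhibition of aggregate fluorescence above about 70%, also judged a hit by eye on the cell image, limit read from the data, passing the limit was not always enough; inconclusive means no rule stated for this call; inactive means not judged a hit on image review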;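 further: cells exposed to compound for three days before fixation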
CatB mix inh: inhibitors of human cathepsin B in compound mixtures. inhibition, %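 (ten-compound pools at 5 µM per compound and 50 µM total)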. AID 488. Purified cathepsin B, AMC dipeptide fluorescence. 0.06% of 62,000 active. P07858; in the data active means inhibition above about 22%, passing the limit was not always enough; inconclusive means no clear call, values can overlap the other calls;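 further: 0% = enzyme without compound and 100% = no enzyme blank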
CatB block: blocks human cathepsin B protease activity; inhibition, %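 (tested at 10 µM)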; 0.1% of 63,000 active; P07858; purified cathepsin B, fluorogenic substrate, fluorescence; AID 453; in the data active means inhibition above about 21%;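 further: 0% = enzyme with no compound and 100% = no enzyme blank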
WNV NS2B-NS3 inh: blocks West Nile virus NS2B-NS3 protease activity | z-score (no concentration beside the values) | WNV NS2B-NS3 protease, fluorogenic substrate Ex360/Em465; hits give low values | P06935 | AID 577 | 0.18% of 65,000 active; in the data active means z-score below about -3
Target sequence (P06935 1371-1501 limits assumed): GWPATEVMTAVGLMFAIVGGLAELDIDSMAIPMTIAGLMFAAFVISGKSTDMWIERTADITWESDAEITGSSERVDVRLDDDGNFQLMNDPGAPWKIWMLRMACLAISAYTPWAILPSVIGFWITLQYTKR
Target sequence (P06935 1502-1679 limits assumed): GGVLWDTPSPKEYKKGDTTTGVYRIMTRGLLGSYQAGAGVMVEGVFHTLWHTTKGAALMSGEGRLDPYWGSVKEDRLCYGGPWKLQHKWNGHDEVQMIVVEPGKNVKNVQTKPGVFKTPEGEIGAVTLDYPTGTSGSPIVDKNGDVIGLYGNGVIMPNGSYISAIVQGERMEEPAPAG
CatL block: inhibitors of human cathepsin L; purified cathepsin L, fluorogenic substrate, fluorescence; 0.17% of 58,000 active; P07711; AID 460; inhibition, %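 (tested at 10 µM)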; in the data active means inhibition above about 45%;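 further: 0% = enzyme with no compound and 100% = no enzyme blank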
Target sequence (P07711 114-288 limits assumed): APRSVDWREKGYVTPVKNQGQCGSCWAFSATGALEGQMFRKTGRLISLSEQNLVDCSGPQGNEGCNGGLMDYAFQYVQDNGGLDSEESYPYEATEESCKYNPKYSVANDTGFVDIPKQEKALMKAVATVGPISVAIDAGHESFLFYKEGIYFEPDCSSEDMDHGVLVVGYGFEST
Target sequence (P07711 292-333 limits assumed): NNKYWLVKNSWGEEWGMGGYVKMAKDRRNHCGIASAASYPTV
Active calls of the source: *. This is a sample that favours compounds with a hit; in the whole collection about 0.61% have one here.

Screening COc1cc2c(cc1OC)C(C(=O)NCc1cccnc1)C(c1cccnc1)N(C)C2=O (stereo unspecified) returned CatS inh -4.1, mHtt clearance -36.2, CatB mix inh -3.5, CatB block -3.9, WNV NS2B-NS3 inh 0.16 and CatL block 0.8.
`CCn1cc(C(=O)Nc2cccc(C(=O)OC)c2)c(=O)c2ccc(C)nc21` gave CatS inh -7.4, CatB mix inh 4.1, CatB block -1.6, WNV NS2B-NS3 inh -6.17* and CatL block -0.9.
COCCCn1c(SCC(=O)Nc2nnc(C)s2)nnc1-c1ccoc1C was read as CatS inh -6.5, mHtt clearance 77.6*, CatB mix inh 3.9, CatB block -5.1, WNV NS2B-NS3 inh -1.23 and CatL block -14.6.
For COc1ccc2ncn(-c3ccccc3)c2c1 the results were CatS inh 18.3, mHtt clearance 75.4*, CatB mix inh 1.1, CatB block 6.8, WNV NS2B-NS3 inh 1.45 and CatL block 23.7.
Screening CN(C1CCCCC1)S(=O)(=O)c1ccc(C(=O)O)cc1 returned CatS inh 5.5, mHtt clearance -60.5, CatB mix inh -4.7, CatB block 12.8, WNV NS2B-NS3 inh -0.15 and CatL block 1.5.
`Cc1ccc2nc(C(O)C(O)c3nc4ccc(C)cc4[nH]3)[nH]c2c1` (stereo unspecified) gave CatS inh -11.2, CatB mix inh 2.9, CatB block 0.0, WNV NS2B-NS3 inh 0.31 and CatL block 62.0*.
For O=C(CCC(=O)c1ccc[nH]1)c1ccc(Cl)cc1 the results were CatS inh -5.5, mHtt clearance 75.2*, CatB mix inh -1.6, CatB block 3.9, WNV NS2B-NS3 inh -0.78 and CatL block -6.8.
CCC(=O)N/C(=N\OCc1ccc(F)cc1)c1nonc1NC(=O)CC was read as mHtt clearance -12.4.
`Cc1cnc(NC(=O)C(C)N2C(=O)C3CC=CCC3C2=O)s1` (stereo unspecified) gave CatS inh -6.2, CatB mix inh 3.9, CatB block 2.8 and WNV NS2B-NS3 inh -3.41*.
`O=C(c1ccco1)N(CCCN1CCOCC1)c1nc(-c2ccc(Cl)cc2)cs1` gave CatS inh -5.1, mHtt clearance -45.6, CatB mix inh -1.7, CatB block -1.5, WNV NS2B-NS3 inh -3.11* and CatL block 17.9.
`CCCNCc1cc(OC)c(OCCC)cc1Cl` gave mHtt clearance -24.3.
`CC(=NCc1ccco1)c1c(C)[nH]n(-c2nc3ccccc3s2)c1=O` gave CatS inh 46.0*, mHtt clearance -59.0, CatB mix inh -5.8, CatB block -2.4, WNV NS2B-NS3 inh 0.84 and CatL block -1.1.
CC(C)C(c1nnnn1C1CCCC1)N1CCCc2ccccc21 (stereo unspecified) was read as CatS inh 32.5*, mHtt clearance 55.7, CatB mix inh 4.9, CatB block 10.1, WNV NS2B-NS3 inh 0.54 and CatL block 14.3.
For O=C(NCc1ccc(F)cc1)C1CCC(=O)N1CCc1ccccc1 (stereo unspecified) the results were CatS inh -1.1, mHtt clearance inconclusive, CatB mix inh -3.2, CatB block 42.2*, WNV NS2B-NS3 inh 2.4 and CatL block 10.6.
Screening O=S(=O)(/N=S1/CC=CCN1S(=O)(=O)c1ccccc1)c1ccccc1 (stereo unspecified) returned CatS inh -19.5, mHtt clearance 22.5, CatB mix inh inconclusive, CatB block 34.8* and WNV NS2B-NS3 inh 0.00108.
For Cc1ccc2nc(C(F)OC(F)(F)F)[nH]c2c1 (stereo unspecified) the results were CatS inh 12.4, mHtt clearance 72.6*, CatB mix inh 4.1, CatB block -1.2 and WNV NS2B-NS3 inh 0.11.
For COC(=O)CSC1=C(C#N)C(c2ccc(C)cc2)C2=C(CCCC2=O)N1 (stereo unspecified) the results were CatS inh 21.0, CatB mix inh 2.4, CatB block 8.7 and WNV NS2B-NS3 inh -5.03*.
CC(C)[C@H](N)c1nnc(SC/C=C/c2ccccc2)o1 was read as mHtt clearance -7.8.
`Cc1ccc(NC(=O)C2C3CC4OC(=O)C2C4C3)cc1Cl` (stereo unspecified) gave CatS inh -18.3, CatB mix inh -4.7, CatB block -3.7, WNV NS2B-NS3 inh -6.43* and CatL block -4.5.
Screening Cc1ccc(CNC(=O)C2CCC(=O)N2CCc2ccccc2)cc1 (stereo unspecified) returned mHtt clearance -10.7.
Screening O=C(NCCCN1CCN(Cc2ccccc2)CC1)C1CCN(c2nnc(-n3cccc3)s2)CC1 returned CatS inh 8.5, CatB mix inh 1.0, CatB block 3.3, WNV NS2B-NS3 inh -0.66 and CatL block 63.8*.
For CCOC(=O)c1ccc2c(c1)nc(COc1ccc(OC)cc1)n2CC the results were mHtt clearance -4.5.
For C=CCSC1=C(C#N)C(c2ccc(OCC)cc2)CC(=O)N1 (stereo unspecified) the results were CatS inh inconclusive, mHtt clearance -22.3, CatB mix inh -3.6, CatB block 1.9, WNV NS2B-NS3 inh 0.35 and CatL block 102.2*.
For CCC(Sc1nnnn1-c1ccccc1)C(=O)Nc1nc2ccccc2s1 (stereo unspecified) the results were CatS inh 27.4, CatB mix inh 3.2, CatB block 5.7 and CatL block 11.6.
O=C(NCCCN1CCc2ccccc2C1)C1CCN(c2nnc(-n3cccc3)s2)CC1 was read as CatS inh 2.0, CatB mix inh -10.0, CatB block -3.7, WNV NS2B-NS3 inh -0.86 and CatL block 78.0*.
Screening CCOC(=O)CSC1=C(C#N)C(C)C2=C(CCCC2=O)N1 (stereo unspecified) returned CatS inh 10.6, CatB mix inh -4.8, CatB block 2.2, WNV NS2B-NS3 inh 0.57 and CatL block 12.4.
`OC12CCCCC1C(c1ccc3c(c1)OCO3)N(Cc1ccccc1F)CC2` (stereo unspecified) gave CatS inh -8.4, mHtt clearance 72.9*, CatB mix inh -10.6, CatB block 6.1, WNV NS2B-NS3 inh -0.18 and CatL block 25.7.
Screening Cc1ccc(C(=O)N/C(=C\c2cn(-c3ccccc3)nc2-c2ccccc2)C(=O)N2CCOCC2)cc1 returned mHtt clearance -42.3.
For Cc1cc(NC(=O)CSc2nc(CCC3CCCC3)nc3ccccc23)no1 the results were CatS inh -7.8, mHtt clearance 84.3*, CatB mix inh 5.3, CatB block -2.5, WNV NS2B-NS3 inh -0.91 and CatL block 14.0.
`COc1ccc(OCC(=O)Nc2ccc(S(=O)(=O)N3CCOCC3)cc2)cc1` gave CatS inh 5.9, mHtt clearance 87.0*, CatB mix inh -2.9, CatB block 1.1 and WNV NS2B-NS3 inh -0.52.
COc1ccccc1N1CCN(C(=O)CSc2nc(C)c(Cc3ccccc3)c(=O)[nH]2)CC1 was read as CatS inh 0.5, mHtt clearance 79.6*, CatB mix inh -1.6, CatB block -1.2, WNV NS2B-NS3 inh 0.3 and CatL block 20.8.

High-throughput results (PubChem BioAssay)
